# Reference: PubChem BioAssay (NCATS)
# Inconclusive results are not listed. A number with no mark means an inactive call. Calls of active or inactive are those of the source. Calls follow the shape of the dose curve; as a rule, active = well fitted inhibition curve with a large enough effect; inconclusive = small, poorly fitted or top-dose-only effect; inactive = no such curve, though single readings can be large or run the other way.
# Biological target: Cytochrome P450 1A2 (Homo sapiens) (UniProt P05177)
# Sequence (P05177 whole entry, looked up): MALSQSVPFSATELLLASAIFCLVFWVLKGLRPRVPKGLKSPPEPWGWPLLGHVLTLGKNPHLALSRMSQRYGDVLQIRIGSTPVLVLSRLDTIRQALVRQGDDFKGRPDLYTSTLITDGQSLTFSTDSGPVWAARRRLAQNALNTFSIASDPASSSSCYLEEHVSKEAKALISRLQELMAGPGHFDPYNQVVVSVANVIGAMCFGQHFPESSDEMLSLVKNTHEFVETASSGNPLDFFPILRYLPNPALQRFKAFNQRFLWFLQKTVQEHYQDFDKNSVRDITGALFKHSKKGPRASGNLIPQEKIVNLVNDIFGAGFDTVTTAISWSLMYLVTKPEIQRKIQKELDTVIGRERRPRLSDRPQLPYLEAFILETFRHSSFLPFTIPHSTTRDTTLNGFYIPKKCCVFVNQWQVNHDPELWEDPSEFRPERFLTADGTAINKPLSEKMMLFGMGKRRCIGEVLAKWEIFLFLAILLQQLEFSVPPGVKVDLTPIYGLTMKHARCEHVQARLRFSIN
# Experiment: qHTS for inhibitors of CYPIA2 against the NCATS DSHEA and TCM libraries (AID 1919976);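 as to activity change, negative = inhibition: light from luciferin formed by CYP1A2 from a pro-luciferin substrate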
# Conditions: recombinant CYP1A2 enzyme activity, luminescence; series mostly up to 37 µM; activity change, negative = inhibition: at the top concentration
# Excerpt: Assay Development and Screening Technology Laboratory (ADST)
# National Center for Advancing Translational Sciences (NCATS), Rockville, MD
# National Institute of Health (NIH), Bethesda, Maryland
# Dietary Supplements and Natural Products have minor oversight of their safety and efficacy. We assembled a collection of Dietary Supplements and Natural Products (DSNP) as well as Traditional Chinese Medicinal (TCM) Plant extracts, which were screened against an in vitro panel of assays, including a liver cytochrome p450 enzyme panel, CAR/PXR signaling pathways, and P-gp transporter assays, to assess their activity. This pipeline facilitated the interrogation of Natural Product-Drug Interaction (NaPDI) through prominent metabolizing pathways. In addition, we compared the activity profiles of the DSNP/TCM substances with those of an approved drug collection. Many of the approved drugs have well-annotated mechanisms of action (MOA) while the MOAs for most of the DSNP and TCM samples remain unknown. Based on the premise that compounds with similar activity profiles tend to share similar targets or MOA, we clustered the library activity profiles to identify overlap with the NCATS Pharmaceutical Collection to predict the MOAs of the DSNP/TCM substances. Overall, we highlight four significant bioactivity profiles (measured by p-values) as examples of this prediction. To assess broad cytotoxicity, we employed screening against a HepG2 cell line. In addition, transporter-mediated drug interactions are utilized in the characterization of DDIs using a P-glycoprotein (P-gp) assays. To profile potential P-gp activity, a differential cell viability was measured against two cell lines: a parental KB-3-1 human cervical adenocarcinoma cell line and the drug-resistant subline KB-8-5-11 that overexpresses P-gp.
# To this end, we profiled both collections for potential CAR and/or PXR activity, employing a previously published 1536-well qHTS assay.
# [1] Lee TD, et al. A High-Throughput Screen of a Library of Therapeutics Identifies Cytotoxic Substrates of P-glycoprotein. Mol Pharmacol. Nov 2019;96(5):629-640. doi:10.1124/mol.119.115964
# PROTOCOL TABLE (as described by Inglese J, Shamu CE and Guy RK. 2007)
# SEQUENCE No. (e.g., 1, 2, 3, etc.); […] (e.g., Cells, Incubation, Reagent, etc.); VALUE; DESCRIPTION.
# 1; Reagent; 2 uL; cytochrome P450 enzyme and luciferin substrate or buffer only, white solid-bottom Greiner plate.
# 2; Compounds and control; 16 nL; Kalypsis pintool (Wako USA) equipped with a 1536-well pin head to transfer to the assay plates.
# 3; Incubation; 15 min; room temperature.
# 4; Reagent; 2 uL; nicotinamide adenine dinucleotide phosphate (NADPH).
# 5; Incubation; 30 - 45 min; room temperature in the dark.
# 6; Reagent; 4 uL; P450-Glo assay detection reagent.
# 7; Centrifuge; 1000 RPM; 15 seconds.
# 8; Incubation; 30 min; room temperature.
# 9; Read; Luminescence; ViewLux plate reader.
# NOTES (numbers refer to Sequence numbers above)
# 1. A 2 uL mixture of corresponding enzymes and luciferin substrate (final concentrations CYP enzyme-specific and pro-luciferin substrate-specific) or minus-enzyme (assay buffer conditions supplied by the manufacturer for respective enzyme isoform; typically, 100 mM KPO4) and luciferin substrate were dispensed using a BioRAPTR FRD (Beckman Coulter, Brea, CA) into columns of a 1536-well white solid-bottom medium binding plate (Greiner Bio-One, Monroe, NC). Five isoforms of cytochrome P450 were used (CYP1A2, CYP2C9, CYP2C19, CYP2D6, and CYP3A4).
# 2. […] Intraplate controls furafylline (CYP1A2), sulfaphenazole (CYP2C9), ketoconazole (CYP2C19), quinidine (CYP2D6), and ketoconazole (CYP3A4) were used correspondingly.
# 3. Assay plates were incubated at room temperature for 15 min.
# 4-5. […]
# % is scaled to controls: 0 for no effect and ±100 for the full control effect; potency is read from the fitted curve at half-maximal effect.
SMILES,"activity change, negative = inhibition",Potency
C=C/C(C)=C/C/C=C(\C)CCC=C(C)C,-29% [at 63.1 µM],
COc1ccc(/C=C/c2cc(OC)cc(=O)o2)cc1,,10 µM (active)
CCCCCCC/C=C/C(=O)CCc1ccc(O)c(OC)c1,,25.1 µM (active)
CC12CC3(O)OC(O1)C1(COC(=O)c4ccc(O)cc4)C3CC21OC1OC(CO)C(O)C(O)C1O (stereo not given),-1.25%,
C=C1CC/C=C(/C)CC[C@@H]2[C@@H]1CC2(C)C,,3.55 µM (active)
CC1(C)CC[C@]2(C(=O)O)CC[C@]3(C)C(=CCC4[C@@]5(C)CC[C@H](O)[C@@](C)(CO)C5CC[C@]43C)[C@H]2C1 (stereo not given in full),8.68%,
CC(C)=CCCC(C)(OC1OC(COC2OC(CO)C(O)C2O)C(O)C(O)C1O)C1CCC2(C)C1C(O)CC1C3(C)CCC(OC4OC(CO)C(O)C(O)C4OC4OC(CO)C(O)C(O)C4O)C(C)(C)C3CCC12C (stereo not given),6.09%,
CN(CC(=O)O)C(=N)N,29.8% [at 112 µM],
COc1ccc(C(=O)O)cc1,18.6% [at 63.1 µM],
O=C(/C=C/c1ccc(O)c(O)c1)O[C@H]1[C@H](O)C[C@](O)(C(=O)O)C[C@H]1OC(=O)/C=C/c1ccc(O)c(O)c1,-1.31%,
O=c1cc(-c2ccc(O)cc2)oc2cc(O[C@@H]3O[C@H](CO)[C@@H](O)[C@H](O)[C@H]3O[C@@H]3OC[C@](O)(CO)[C@H]3O)cc(O)c12,-20.7%,
CC1=C2[C@H](/C=C(\C)C(=O)O)CC[C@@H](C)[C@H]2CC1,-31.3%,
CC1(C)C2CCC1(C)C(O)C2 (stereo not given),19.9%,
O=C(/C=C/c1ccc(O)c(O)c1)O[C@@H]1CC(O)(C(=O)O)C[C@@H](OC(=O)/C=C/c2ccc(O)c(O)c2)C1O (stereo not given in full),2.55%,
CC1=CCC(=C(C)C)CC1,-1.44% [at 63.1 µM],
CC[C@H](CC[C@@H](C)[C@H]1CCC2C3CCC4C[C@@H](O)CC[C@]4(C)C3CC[C@@]21C)C(C)C (stereo not given in full),16.7%,
OCC1=C[C@@H](O)[C@@H]2C=CO[C@@H](OC3O[C@H](CO)[C@@H](O)[C@H](O)[C@H]3O)[C@H]12 (stereo not given in full),2.27%,
O=C(O)c1ccccc1,27.8%,
C=C1CC[C@H]2C[C@@H]1C2(C)C,12.2% [at 63.1 µM],
CC1=CC[C@H](C(C)C)C=C1,-2.8% [at 63.1 µM],

SMILES,"activity change, negative = inhibition",Potency
CC(=O)OC1CC2CCC1(C)C2(C)C (stereo not given),21.7%,
CC(C)c1ccc(C=O)cc1,8.51% [at 63.1 µM],
CC(C)=CCC[C@](C)(O[C@@H]1O[C@H](CO)[C@@H](O)[C@H](O)[C@H]1O)[C@H]1CC[C@]2(C)[C@@H]1[C@H](O)C[C@@H]1[C@@]3(C)CC[C@H](O)C(C)(C)[C@@H]3[C@@H](O[C@@H]3O[C@H](CO)[C@@H](O)[C@H](O)[C@H]3O)C[C@]12C,58.7%,
O=c1cc(-c2ccc(O)c(O)c2)oc2cc(O[C@@H]3O[C@@H](CO)[C@@H](O)[C@@H](O)[C@H]3O)cc(O)c12,,3.98 µM (active)
O=C(/C=C/c1ccc(O)c2c1[C@H](C(=O)O)[C@@H](c1ccc(O)c(O)c1)O2)O[C@H](Cc1ccc(O)c(O)c1)C(=O)O,-16.9%,
C=C1C[C@@]23CC[C@H]4[C@@](C)(CCC[C@@]4(C)C(=O)O[C@@H]4O[C@H](CO)[C@@H](O)[C@H](O)[C@H]4O)[C@@H]2CC[C@]1(O[C@@H]1O[C@H](CO)[C@@H](O)[C@H](O[C@@H]2O[C@H](CO)[C@@H](O)[C@H](O)[C@H]2O)[C@H]1O[C@@H]1O[C@@H](C)[C@H](O)[C@@H](O)[C@H]1O)C3,61.6%,
CC(C)(O)[C@@H]1CC[C@](C)([C@H]2[C@@H](O)C[C@@]3(C)[C@@H]4C[C@H](O)[C@H]5C(C)(C)[C@@H](O[C@@H]6OC[C@@H](O)[C@H](O)[C@H]6O[C@@H]6O[C@H](CO)[C@@H](O)[C@H](O)[C@H]6O)CC[C@@]56C[C@@]46CC[C@]23C)O1,-28.7%,
CC(C)=CCC[C@](C)(OC1OC(COC2OCC(O)C(O)C2O)C(O)C(O)C1O)[C@H]1CC[C@]2(C)[C@@H]1[C@H](O)C[C@@H]1[C@@]3(C)CC[C@H](OC4OC(CO)C(O)C(O)C4OC4OC(CO)C(O)C(O)C4O)C(C)(C)[C@@H]3CC[C@]12C (stereo not given in full),-2.39%,
O=Cc1ccccc1O,8.29% [at 63.1 µM],
C[C@@H]1OC(O[C@H]2[C@H](O)[C@@H](O)[C@H](OC[C@H]3O[C@@H](OC(=O)[C@]45CCC(C)(C)C[C@@H]4C4=CCC6[C@@]7(C)CC[C@H](OC8OC[C@H](O)[C@H](O)[C@H]8OC8O[C@@H](C)[C@H](O)[C@@H](O)[C@H]8O)[C@@](C)(CO)C7CC[C@@]6(C)[C@]4(C)CC5)[C@H](O)[C@@H](O)[C@@H]3O)O[C@@H]2CO)[C@H](O)[C@H](O)[C@H]1O (stereo not given in full),-0.112%,
C=CC(C)(CCC=C(C)C)OC(C)=O (stereo not given),21.3% [at 63.1 µM],
CCCCCCCCCCCCCCCCCCCCCCCCCCCCCCO,15.7% [at 4.62 µM],
CCCCCCCC/C=C/CCCCCCCCCC(=O)O,7.11%,
O=C(O)CC(O)(C(=O)O)C(O)C(=O)O (stereo not given),18.2%,
CC(=O)OC/C=C/c1ccccc1,,28.2 µM (active)
CCCCCC(=O)O,44.6% [at 63.1 µM],
CC1=CCC(O)(C(C)C)CC1 (stereo not given),7.34% [at 63.1 µM],
Oc1cc(O)c2c(c1)O[C@@H](c1cc(O)c(O)c(O)c1)[C@H](O)C2,,3.55 µM (active)
COc1ccccc1/C=C/C=O,,25.1 µM (active)
O=C(O[C@@H]1Cc2c(O)cc(O)cc2O[C@@H]1c1ccc(O)c(O)c1)c1cc(O)c(O)c(O)c1,6.68%,
